High-throughput results deposited in PubChem BioAssay by several laboratories.
An excerpt weighted towards active compounds, which were near 2.2% of everything screened.
Hsp70 activator – Hsp70 transcriptional activation, primary screen; HeLa Hsp70 promoter luciferase reporter, luminescence; scaled: vehicle 0, proteasome-inhibitor control 100%; activation, % at 10 µM; 200,000 tested, 0.04% active;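 active means activation above the mean across all tested compounds plus 3 SD, cutoff set per campaign, cut at about 5.5% in these data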;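 further: 100% = MG132 at 30 µM as the positive control and 0% = DMSO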
SMARCA2 activ – activators of SMARCA2 function; MG213 cells, MMTV-luciferase reporter, dexamethasone, overnight; activation, % at 9.1 µM; 370,000 tested, 1% active; in the data active means activation above about 7.8%;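 further: 0% = vehicle wells and 100% = reference activator wells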
FXN GAA850 act – activators of GAA850 frataxin (FXN) promoter | HEK293 lucGAA850 FXN promoter luciferase reporter, 24 h; percent of 10 µM SAHA response | 360,000 tested, 0.56% active | AID 540364 | activation, % at 6 µM;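 active means activation above the average of all compounds screened plus 3 SD, cutoff fixed separately per campaign, cut at about 7.5% in these data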;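 further: 0% = DMSO wells and 100% = 10 µM SAHA wells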
HIF activator – HIF pathway transcriptional activation; 300,000 tested, 0.32% active; activation, % at 7.5 µM (by protocol); U2OS HRE-luciferase reporter, luminescence; normalized: DMSO 0%, desferrioxamine 100%;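 active means mean activation of at least 10% of the iron chelator positive control signal, with at least half of replicates also reaching 10%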
GalR3 antag – human GalR3 antagonism; HEK293 GalR3-CNG cAMP membrane potential fluorescence; galR3 body fused to GalR1 C-terminus; inhibition, % at 3 µM; 360,000 tested, 0.44% active; AID 651719;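 active means inhibition above the screen-wide average plus 3 SD, cut at about 13% in these data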;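 further: forskolin and galanin both at EC90 stimulate the cells; cAMP rise reported by CNG channel membrane potential dye signal; 0% = forskolin plus galanin with DMSO and 100% = forskolin alone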
Target sequence (O60755 1-299 limits assumed): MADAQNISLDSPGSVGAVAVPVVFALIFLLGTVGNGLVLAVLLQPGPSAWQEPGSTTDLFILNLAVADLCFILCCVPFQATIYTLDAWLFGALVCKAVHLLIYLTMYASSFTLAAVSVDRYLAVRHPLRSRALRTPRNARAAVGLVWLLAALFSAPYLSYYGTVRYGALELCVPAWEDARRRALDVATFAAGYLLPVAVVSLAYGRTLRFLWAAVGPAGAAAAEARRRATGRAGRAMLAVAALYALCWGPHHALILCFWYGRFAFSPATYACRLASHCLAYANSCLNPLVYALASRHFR
SMARCA2 act conf – SMARCA2 activation, confirmation screen | shares compounds with SMARCA2 activ | MG213 cells, MMTV-luciferase with dexamethasone, luminescence, overnight; MG213 cells expressing E1A, Rb sequestered; DMSO wells 0%, reference activator 100% | activation, % at 9.1 µM | 3,500 tested, 30% active;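 active means activation above its plate's cutoff, the mean activation of tested wells plus 3 SD, cut at about 7.9% in these data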
GAL4-VP16 Luc – GAL4-VP16 reporter activation counter-screen; shares compounds with SMARCA2 activ; HEK293 GAL4-VP16 pG5luc reporter, luciferase luminescence; scaled: DMSO wells 0%, SAHA wells 100%; activation, % at 9.1 µM; 3,500 tested, 41% active;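 active means activation above the solvent-only control well mean plus 3 SD, averaged across control plates, cut at about 5.2% in these data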
Active calls of the source: *.

How did O=C(CSC1=NCCS1)N1CCc2ccccc21 do in these assays?
Hsp70 activator: 0; SMARCA2 activ: 8.1*; FXN GAA850 act: 3; HIF activator: 4; GalR3 antag: -3; SMARCA2 act conf: 12*; GAL4-VP16 Luc: 8.4*

What do the screens show for `COc1cccc(CSc2nc3ccncc3[nH]2)c1`?
SMARCA2 activ: 9.3*; FXN GAA850 act: 2; HIF activator: 2; GalR3 antag: -3; SMARCA2 act conf: 6; GAL4-VP16 Luc: 7.0*

Results for COc1ccc(OC)c(C(=O)CSc2nnc(SCc3cccc4ccccc34)s2)c1 ?
SMARCA2 activ: 1

How did COc1ccc(C(=O)C2(C(=O)NCCO)CC(c3ccccn3)=NO2)cc1 (stereo not given) do in these assays?
SMARCA2 activ: 4

Results for CC1(C)COC(c2cc3c(cc2Br)OCO3)OC1 ?
SMARCA2 activ: 8.1*; FXN GAA850 act: -1; GalR3 antag: -2; SMARCA2 act conf: -1; GAL4-VP16 Luc: -2

Results for Cc1cccc(NC(=S)NC(=O)c2ccc(-c3ccccc3)cc2)n1 ?
SMARCA2 activ: 11*; FXN GAA850 act: 5; HIF activator: 2; GalR3 antag: -9; SMARCA2 act conf: 10*; GAL4-VP16 Luc: 6.7*

Results for CCCCn1c(N)c(N(CC)C(=O)c2cc3c(s2)CCCCC3)c(=O)[nH]c1=O ?
SMARCA2 activ: -3; FXN GAA850 act: 2; HIF activator: 0; GalR3 antag: 2

Results for C/C(CC(=O)Nc1ccc2c(c1)OCCO2)=N\NC(=O)c1ccccc1F ?
SMARCA2 activ: 8.7*; FXN GAA850 act: 3; HIF activator: 1; GalR3 antag: -9; SMARCA2 act conf: 2; GAL4-VP16 Luc: 3

How did C[C@H]1C2CC(OC(=O)Nc3ccc(F)cc3)C(C2)[C@H]2CCCCN21 (stereo not given in full) do in these assays?
SMARCA2 activ: -4

Results for C[C@H]1COc2cc(Br)ccc2S(=O)(=O)N1Cc1cn(Cc2ccco2)nn1 ?
SMARCA2 activ: 3

What do the screens show for `COc1ccc2sc3cccc(NCCN(C)C)c3c(=O)c2c1`?
SMARCA2 activ: 29*; GalR3 antag: -10; SMARCA2 act conf: 40*; GAL4-VP16 Luc: 4

Results for Cn1c(-c2nnn(-c3ccc(F)cc3)n2)cc2ccccc21 ?
Hsp70 activator: 0; SMARCA2 activ: 8.8*; HIF activator: 4; GalR3 antag: -1; SMARCA2 act conf: 6; GAL4-VP16 Luc: 8.4*

Results for CC(=O)c1ccc(NC(=O)c2cc(Cl)sc2Cl)cc1 ?
Hsp70 activator: 0; SMARCA2 activ: 9.3*; FXN GAA850 act: 5; HIF activator: 3; GalR3 antag: -2; SMARCA2 act conf: 6; GAL4-VP16 Luc: 7.5*

Results for CCN(/C=N/c1sc2c(c1C#N)CCCCC2)CC ?
Hsp70 activator: 0; SMARCA2 activ: 8.0*; FXN GAA850 act: 4; HIF activator: 2; GalR3 antag: -3; SMARCA2 act conf: 8.7*; GAL4-VP16 Luc: 7.7*

What do the screens show for `CNc1cc(C)nc(N2CCOCC2)n1`?
SMARCA2 activ: 8.7*; FXN GAA850 act: -1; HIF activator: 0; GalR3 antag: 2; SMARCA2 act conf: -1; GAL4-VP16 Luc: 1

Results for COc1cc(/C=N/NC(=O)Nc2cccc3nsnc23)cc(OC)c1OC ?
Hsp70 activator: 0; SMARCA2 activ: 0; FXN GAA850 act: 0; HIF activator: 1; GalR3 antag: 7

How did COc1ccc(Nc2c3ccccc3nc3ccccc23)cc1 do in these assays?
SMARCA2 activ: 0; FXN GAA850 act: -3; HIF activator: 3; GalR3 antag: -10

How did O=C1c2cccc3cc([N+](=O)[O-])cc(c23)C(=O)N1CCN1CCCC1 do in these assays?
SMARCA2 activ: 64*; FXN GAA850 act: -6; HIF activator: -1; GalR3 antag: -9; SMARCA2 act conf: -2; GAL4-VP16 Luc: 6.5*

How did COC(=O)[C@H](CC(C)C)N(CCc1cn(Cc2ccccc2)nn1)S(=O)(=O)c1ccccc1Br do in these assays?
SMARCA2 activ: 0

What do the screens show for `C/C(CC(=O)Nc1ccc2c(c1)OCO2)=N\NC(=O)c1ccccc1N`?
SMARCA2 activ: 17*; FXN GAA850 act: 1; HIF activator: 3; GalR3 antag: -4; SMARCA2 act conf: -2; GAL4-VP16 Luc: 2

What do the screens show for `CN(C)CCCNC(=O)c1cc2sc3ccccc3c2s1`?
Hsp70 activator: 0; SMARCA2 activ: 6; FXN GAA850 act: 2; HIF activator: -1; GalR3 antag: -11

How did CCNS(=O)(=O)c1ccc(CCC(=O)N2CCN(c3cccc(Cl)c3)CC2)cc1 do in these assays?
SMARCA2 activ: 1; FXN GAA850 act: 2; HIF activator: -1; GalR3 antag: -7

Results for Cc1cc(C)c(S(=O)(=O)N2CCN(CCN3C(=O)c4cccc5cccc(c45)C3=O)CC2)cc1[N+](=O)[O-] ?
Hsp70 activator: 0

How did CN1C(=O)[C@@]2(C3=C(CCCC3=O)OC3=C2C(=O)CC(C)(C)C3)c2ccccc21 do in these assays?
SMARCA2 activ: -3; GalR3 antag: -4

Results for O=C(N/N=C/c1ccccc1F)c1csc2c1CCCC2 ?
Hsp70 activator: 0; SMARCA2 activ: 12*; FXN GAA850 act: 6; HIF activator: -15; GalR3 antag: -6; SMARCA2 act conf: 8.6*; GAL4-VP16 Luc: 10*

How did CN1CC=C(c2ccc(C(F)(F)F)cc2)N(c2ccc(Br)cc2)C1=O do in these assays?
SMARCA2 activ: 2

What do the screens show for `CC(=O)CC[C@@H]1CC[C@]2(CCCN(S(=O)(=O)c3ccccc3)C2)O1`?
SMARCA2 activ: -3

Results for CCCC[C@H]1C2CC(OC(=O)Nc3ccccc3C(F)(F)F)C(C2)[C@H]2CCCCN21 (stereo not given in full) ?
SMARCA2 activ: -3

How did COc1ccc(NC(=O)C/C(C)=N/NC(=O)c2ccccn2)c(OC)c1 do in these assays?
SMARCA2 activ: 10.0*; FXN GAA850 act: 4; HIF activator: 2; GalR3 antag: -8; SMARCA2 act conf: 2; GAL4-VP16 Luc: 5.8*

Results for CCNC(=S)/C(=C(/[O-])c1ccc([N+](=O)[O-])cc1)[n+]1ccccc1 ?
SMARCA2 activ: -2; FXN GAA850 act: -1; HIF activator: 0; GalR3 antag: 3

Results for Cc1ccc(NC(=S)NNC(=O)CSc2nc3sc4c(c3c(=O)n2-c2ccccc2)CCCC4)cc1 ?
SMARCA2 activ: 1
